Potency and affinity values are given separately.
How the values were obtained:
Klebsiella pneumoniae = conditions: Concentration 32 ug.mL-1;; ASSAY_TEST Inhibition of Bacterial Growth; detection method Absorption (OD600); MEDIA CAMHB; plate type 384well; NBS; CORNING #3640; time 18 hr
Candida albicans = conditions: Concentration 32 ug.mL-1; ASSAY_TEST Inhibition of Fungal Growth; detection method Absorption (OD530)
Cryptococcus neoformans = conditions: Concentration 32 ug.mL-1; ASSAY_TEST Inhibition of Fungal Growth; detection method Resazurin; Absorption (OD600-OD570); plate type 384well; NBS; CORNING #3640

SMILES | Inhibition (Klebsiella pneumoniae) [%] | Inhibition (Candida albicans) [%] | Inhibition (Cryptococcus neoformans) [%]
Cc1ccc(-n2ccn3c(=O)n(Cc4cccc(F)c4)nc3c2=O)cc1C | 5.72 | 0.74 | -14.54
CCc1nnc2c(SCC(=O)Nc3ccc(C)cc3Br)nc3ccccc3n12 | 6.8 | 1.54 | -14.73
Cc1ccc(Oc2nc3ccccc3n3c(=O)n(CC(=O)Nc4cccc(C(F)(F)F)c4)nc23)cc1 | 8.2 | 1.82 | -21.42
Cc1ccc(CNC(=O)Cn2nc3c(SC4CCCCC4)nccn3c2=O)cc1 | 14.28 | -1.05 | -11.99
O=C(CSc1nnc2c(=O)n(-c3ccc(Br)cc3)ccn12)c1ccc(F)cc1 | 7.31 | 5.26 | -8.48
CCOC(=O)c1ccccc1NC(=O)Cn1nc2c(Oc3cccc(OC)c3)nccn2c1=O | 5.46 | 0.95 | -5.16
O=C(Cn1nc2c3cc(-c4ccc(Cl)cc4)nn3ccn2c1=O)N1CCN(c2ccccc2)CC1 | 10.64 | 0.94 | -23.41
COc1ccc(CN(c2ccc(F)cc2)S(=O)(=O)c2ccc3nnc(C)n3c2)cc1F | 2.68 | 1.42 | -6.58
COc1cccc(Oc2nccn3c(=O)n(CC(=O)Nc4ccc5c(c4)OCO5)nc23)c1 | 7.21 | 1.19 | -8.5
Cc1ccc(Sc2nccn3c(=O)n(CC(=O)Nc4c(C)cc(C)cc4C)nc23)c(C)c1 | 17.85 | -0.74 | -21.38
O=C(NCc1ccccc1)c1ccc2nn(CC(=O)N3CCN(c4ccc(F)cc4)CC3)c(=O)n2c1 | -0.37 | 5.32 | -7.39
CCOc1cccc(CNC(=O)CCc2nnc3ccc(-c4ccc(C)cc4)nn23)c1 | 8.62 | 2 | -6.55
Cc1ccc(NC(=O)Cn2nc3ccc(SC4CCCCC4)nn3c2=O)cc1C | -2.51 | 4.67 | -21.19
Cc1cccc(C)c1NC(=O)Cn1nc2ccc(SCc3ccc(Cl)cc3)nn2c1=O | -2.95 | 27.65 | -10.13
CCCCc1ccc(NC(=O)Cn2c(=O)c3nnc(C(C)C)n3c3ccccc32)cc1 | 18.09 | -0.74 | -30.75
COc1ccccc1NC(=O)Cn1nc2c(SC3CCCCC3)nccn2c1=O | -0.89 | 12.37 | -26.18
CCCN(C)c1nccn2c(=O)n(CC(=O)Nc3cccc(C(F)(F)F)c3)nc12 | 7.15 | -0.05 | -3.78
COc1ccc(-c2cc3c4nn(CC(=O)Nc5c(C)cccc5C)c(=O)n4ccn3n2)cc1 | 9.85 | 7.22 | -19.98
Cc1cccc(N(Cc2cccc(Cl)c2)S(=O)(=O)c2cccn3c(C)nnc23)c1 | 4.74 | 3 | -4.93
Cc1ccc(C)c(CSc2nnc3c(=O)n(-c4ccc(Br)cc4)ccn23)c1 | 7.74 | 3.39 | -4.05
Cc1ccc(NC(=O)Cn2nc3c(SC4CCCCC4)nccn3c2=O)cc1F | 13.26 | -0.51 | -26.18
COc1ccc(NC(=O)CSc2nnc3c(=O)n(-c4ccc(Br)cc4)ccn23)cc1 | 8.82 | 5.75 | -12.25
Cc1cc2nn(CC(=O)Nc3ccc(F)cc3Cl)c(=O)n2c(Nc2ccccc2C)n1 | 1.95 | 30.65 | -16.44
